Measurements reported in PubChem BioAssay AID2284141 (EPA ToxCast).
Results filed as inconclusive are left out. Calls of active or inactive are those of the source. How the source made its calls: active means hit-call score of the fitted dose curve at least 0.9, where 1 is the maximum; inconclusive means response in the unintended direction; inactive means score below 0.9.

Each molecule was assayed against hamster Adenylyl Cyclase, Adcy5 (gene 64532) (UniProt Q04400) (assay: ERF_FR_ENZ_rACFSK_Antagonist: Eurofins (ERF) Enzymatic LeadHunter Assay for hamster Adenylyl Cyclase Antagonism).
Sequence of hamster Adenylyl Cyclase, Adcy5 (gene 64532) (Q04400 whole entry, looked up): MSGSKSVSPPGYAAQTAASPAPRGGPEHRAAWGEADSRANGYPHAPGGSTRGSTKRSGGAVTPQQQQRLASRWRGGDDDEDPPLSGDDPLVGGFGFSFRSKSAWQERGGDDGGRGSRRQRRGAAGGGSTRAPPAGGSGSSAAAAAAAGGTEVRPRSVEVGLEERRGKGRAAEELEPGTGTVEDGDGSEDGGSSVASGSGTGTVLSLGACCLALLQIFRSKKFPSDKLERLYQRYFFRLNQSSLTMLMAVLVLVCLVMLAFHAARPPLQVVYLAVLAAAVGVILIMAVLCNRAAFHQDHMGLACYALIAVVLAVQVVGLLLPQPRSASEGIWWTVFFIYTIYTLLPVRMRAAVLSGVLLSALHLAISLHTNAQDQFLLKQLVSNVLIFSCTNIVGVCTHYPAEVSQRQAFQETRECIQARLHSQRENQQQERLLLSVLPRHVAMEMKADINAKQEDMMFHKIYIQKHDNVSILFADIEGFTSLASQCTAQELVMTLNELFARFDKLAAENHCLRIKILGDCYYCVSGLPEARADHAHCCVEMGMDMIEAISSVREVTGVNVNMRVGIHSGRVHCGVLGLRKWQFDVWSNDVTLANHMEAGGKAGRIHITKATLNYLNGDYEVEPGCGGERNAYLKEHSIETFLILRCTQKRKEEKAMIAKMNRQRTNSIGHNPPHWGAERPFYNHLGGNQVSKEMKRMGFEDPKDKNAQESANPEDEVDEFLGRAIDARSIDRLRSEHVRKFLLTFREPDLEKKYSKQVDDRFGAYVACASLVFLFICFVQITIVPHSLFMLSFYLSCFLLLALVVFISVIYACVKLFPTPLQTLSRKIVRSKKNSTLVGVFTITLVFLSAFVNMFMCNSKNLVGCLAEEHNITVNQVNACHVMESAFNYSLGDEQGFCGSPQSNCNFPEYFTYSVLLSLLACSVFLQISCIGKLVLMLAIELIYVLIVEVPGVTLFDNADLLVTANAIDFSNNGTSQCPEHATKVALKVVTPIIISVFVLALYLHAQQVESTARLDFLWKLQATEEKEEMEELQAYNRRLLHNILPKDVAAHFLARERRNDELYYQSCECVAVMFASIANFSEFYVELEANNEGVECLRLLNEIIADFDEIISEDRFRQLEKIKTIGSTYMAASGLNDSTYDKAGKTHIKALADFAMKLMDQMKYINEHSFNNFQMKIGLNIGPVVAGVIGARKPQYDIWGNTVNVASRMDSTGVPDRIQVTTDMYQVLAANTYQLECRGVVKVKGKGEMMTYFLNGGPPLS
Description: ERF_FR_ENZ_rACFSK_Antagonist is a biochemical, single-readout assay that uses extracted gene-proteins in a cell-free assay. Measurements were taken 0.16 hour after chemical dosing in a 96-well plate. See Adenylyl Cyclase Hamster Enzymatic Antagonist Assay, Cerep.ERF_FR_ENZ_rACFSK_Antagonist is an assay component calculated from the ERF_FR_ENZ_rACFSK assay. It is designed to measure enzyme activity using a type of enzyme reporter as detected by fluorescence intensity with HTRF technology.Data from the assay component ERF_FR_ENZ_rACFSK_Antagonist was analyzed at the assay endpoint, ERF_FR_ENZ_rACFSK_Antagonist, in the positive analysis fitting direction relative to DMSO as the negative control and baseline of activity. Using a type of enzyme reporter, loss-of-signal activity can be used to understand changes in binding as they relate to gene ADCY5. To generalize the intended target to other relatable targets, this assay endpoint is annotated to the gpcr intended target family, where the subfamily is adenylyl cyclase.
Hamster cells are incubated for 10 minutes at room temprature. Test Sample Requirements: Minimum for 1) Screen: 60 ul of 10 mM stock -OR- 1 mg (pre-weighed) for 10 uM final testing. 2) Dose Response: 90 ul of 10 mM stock -OR- 1 mg (pre-weighed) for a top concentration at 10 uM.
`O=C(/C=C/c1ccc(O)cc1)CC(=O)/C=C/c1ccc(O)cc1` was tested, and the outcome was “inactive”. `COc1cccc2c1C(=O)c1c(O)c3c(c(O)c1C2=O)C[C@@](O)(C(=O)CO)C[C@@H]3O[C@H]1C[C@H](N)[C@H](O)[C@H](C)O1` was tested, and the AC50 was 2.6 µM (active). With `COc1cc(CCC(=O)CC(=O)CCc2ccc(O)c(OC)c2)ccc1O` the outcome was “inactive”.
